# According to ChEMBL document CHEMBL4808148, “HDAC6 screening dataset using tau-based substrate in an enzymatic assay yields selective inhibitors and activators” (2021):
# About 390 (7%) of roughly 5,600 compounds showed an effect of 50% or more. This is one part of a sample in which strong results are shown more often than they occur. Non-standard residues stand in square brackets, D forms with d. Residues, ends and D or L forms follow the SMILES beside them. αMeP = C[C@@]1(C(=O)O)CCCN1
# Key:
# [1] = molecular target: T1, Protein deacetylase HDAC6 (Homo sapiens) (UniProt Q9UBN7); conditions: at 10 µM
# T1 sequence (whole entry): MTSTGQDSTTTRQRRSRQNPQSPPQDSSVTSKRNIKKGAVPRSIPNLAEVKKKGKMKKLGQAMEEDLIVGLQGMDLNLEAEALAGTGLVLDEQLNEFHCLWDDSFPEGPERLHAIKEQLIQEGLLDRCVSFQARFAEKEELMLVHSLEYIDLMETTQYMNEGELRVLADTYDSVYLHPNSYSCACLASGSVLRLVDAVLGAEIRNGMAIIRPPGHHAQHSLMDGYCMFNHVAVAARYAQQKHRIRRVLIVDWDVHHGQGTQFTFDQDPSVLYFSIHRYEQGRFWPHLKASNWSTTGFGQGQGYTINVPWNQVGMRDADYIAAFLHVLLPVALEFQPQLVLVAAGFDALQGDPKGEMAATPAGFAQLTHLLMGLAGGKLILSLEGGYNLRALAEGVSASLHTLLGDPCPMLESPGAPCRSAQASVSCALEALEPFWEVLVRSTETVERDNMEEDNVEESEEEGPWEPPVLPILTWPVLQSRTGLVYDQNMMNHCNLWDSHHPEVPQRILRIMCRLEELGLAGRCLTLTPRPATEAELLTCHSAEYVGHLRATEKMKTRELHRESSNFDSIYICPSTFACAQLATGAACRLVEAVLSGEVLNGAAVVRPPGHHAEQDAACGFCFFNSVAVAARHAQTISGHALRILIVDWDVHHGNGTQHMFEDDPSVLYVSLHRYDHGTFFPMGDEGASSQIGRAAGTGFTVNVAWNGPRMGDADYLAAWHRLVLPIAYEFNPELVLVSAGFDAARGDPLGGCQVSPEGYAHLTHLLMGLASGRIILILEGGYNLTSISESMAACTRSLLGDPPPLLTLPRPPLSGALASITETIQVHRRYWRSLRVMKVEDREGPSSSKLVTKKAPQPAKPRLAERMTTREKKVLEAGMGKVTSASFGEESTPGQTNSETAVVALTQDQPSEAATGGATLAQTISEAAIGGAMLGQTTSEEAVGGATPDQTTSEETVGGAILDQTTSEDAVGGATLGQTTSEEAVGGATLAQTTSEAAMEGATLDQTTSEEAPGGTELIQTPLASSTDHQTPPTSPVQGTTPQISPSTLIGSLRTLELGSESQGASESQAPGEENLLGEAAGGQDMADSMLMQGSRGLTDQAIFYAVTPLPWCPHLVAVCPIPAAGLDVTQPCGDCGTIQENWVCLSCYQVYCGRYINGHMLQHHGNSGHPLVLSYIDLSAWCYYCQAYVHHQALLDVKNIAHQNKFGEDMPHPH
# [2] = molecular target: Protein deacetylase HDAC6 (Homo sapiens) (UniProt Q9UBN7); conditions: at 10 µM; remark: listed apart in the source
Compound,inhibition [1],inhibition [2]
CCN(Cc1ccccc1)C(=O)Cn1c(=O)n(C)c2cnc(-c3ccccc3)nc21,31.2%,
O=C(NCc1ccccn1)Nc1nnc(-c2ccco2)o1,1.12%,
CC[C@@]1(O)C(=O)OCc2c1cc1n(c2=O)Cc2c-1nc1cc(F)c(C)c3c1c2[C@@H](N)CC3,45.5%,
CC(C)NCC(O)COc1ccc(CC(N)=O)cc1 (configuration not stated),4.66%,
NC(N)=O,5.48%,
Nc1nccc(/C=C/c2ccccc2)n1,99.6%,
O=C(CN1C2=NCCN2c2ccccc21)c1ccc(-c2ccccc2)cc1,11.4%,
C#CC1(O)CC[C@H]2[C@@H]3CCC4=CC(=O)CC[C@@H]4[C@H]3CC[C@@]21CC (some centres not stated),41%,
c1cc(CN2CCCCC2)cc(OCCCNc2nc3ccccc3s2)c1,59.6%,
O=C(NCC(=O)N1CCCC1)Nc1ccc2cnccc2c1,-7.55%,
Cc1cccc(C)c1-n1c(=O)c2cnc(Nc3ccc(N4CCN(C)CC4)cc3)nc2n2c3ccccc3nc12,-1.49%,
CC1(C)CNc2cc(NC(=O)c3cccnc3NCc3ccncc3)ccc21,87.1%,
O=C1CC2(CCCC2)CC(=O)N1CCCCNCC1COc2ccccc2O1 (configuration not stated),18.1%,
CN1CCCC(CN2c3ccccc3Sc3ccccc32)C1 (configuration not stated),48.4%,
O=C(CCCCCN1C(=O)c2cccc3cccc(c23)C1=O)NO,100%,
NC(C(=O)O)c1nnn[nH]1 (racemic),4.47%,
Nc1c2c(nc3ccccc13)CCCC2O (configuration not stated),7.55%,
C[C@]12CC[C@H](O)CC1=CC[C@@H]1[C@@H]2CC[C@]2(C)C(c3cccnc3)=CC[C@@H]12,11.3%,
NC(=O)c1ccc2[nH]ccc2c1,11.2%,
Cc1cccc(COc2cccc(/C=C3\C(=O)NN(c4ccccc4)C3=O)c2)c1,6.83%,
COc1ccc(-c2cc(=O)c3c(O)cc(O[C@@H]4O[C@H](CO[C@@H]5O[C@@H](C)[C@H](O)[C@@H](O)[C@H]5O)[C@@H](O)[C@H](O)[C@H]4O)cc3o2)cc1O,30.2%,
COc1ccc(-c2nc(N3CCOCC3)c3sc(CN(C)c4ncc(C(=O)NO)cn4)cc3n2)cn1,98%,
Cc1ccc(C)c(OCCCC(C)(C)C(=O)O)c1,7.2%,
N[C@@H](CCNCc1ccc(Cl)cc1)C(=O)N1CCCCC1,0.96%,
Nc1cccc2c(=O)[nH][nH]c(=O)c12,35.2%,

Compound,inhibition [1],inhibition [2]
Clc1cccc2c1CN(C1=NCCN1)C2,-3.56%,
Cc1cccc(/C=C/c2ccccc2)n1,100%,
Cc1ccc(C(=O)c2cc(O)c(O)c([N+](=O)[O-])c2)cc1,-8.08%,
O=C(O)CCCc1ccccc1,15.3%,
CCCCNNC(=O)c1ccc(Br)cc1,35.4%,
Cc1cc(O)c2c(=O)c3c(O)cc(O)c4c5c(O)cc(O)c6c(=O)c7c(O)cc(C)c8c1c2c(c34)c(c78)c65,85%,
Cc1cc(O)c(C(C)C)cc1Cl,35.2%,
CC(CNS(=O)(=O)C(C)C)c1ccc(-c2ccc(C#N)cc2)cc1 (configuration not stated),23.9%,
Cc1c(C2CCN(CCc3ccccc3)CC2)noc1-c1ccc(Cl)cc1,5.51%,
COc1ccccc1Oc1c(NS(=O)(=O)c2ccc(C(C)(C)C)cc2)nc(-c2ncccn2)nc1OCCO,22.5%,
CC(=O)Oc1ccccc1C(=O)Nc1ccccc1,87.4%,
CCOC(=O)COc1ccc2c(=O)cc(-c3ccccc3)oc2c1,46.4%,
Cc1cc(C)c(S(=O)(=O)Nc2cccc(C(F)(F)F)c2)c(C)c1,97.6%,
"TEPRENONE, CHEMBL5314356",,27.9%
Cc1nn(-c2ccccc2)c(C)c1/C=N/N1CCN(Cc2ccccc2)CC1,9.22%,
COC(=O)C1=C(C)NC(C)=C(C(=O)O[C@@H]2CCCN(Cc3ccccc3)C2)[C@@H]1c1cccc([N+](=O)[O-])c1,16.7%,
CCCC(=O)Nc1cccc(NC(=O)c2ccccc2Br)c1,21%,
CC(C)(C)c1cc(O)c(C(C)(C)C)cc1O,10.7%,
c1ccc(-c2nc(CN3CCN(c4ncccn4)CC3)c[nH]2)cc1,-4.48%,
N/C(=N\C(=O)c1nc(Cl)c(N)nc1N)NCc1ccccc1,25.2%,
Nc1ncc(Cc2ccc(Br)cc2)s1,12.3%,
Nc1n[nH]c2nc3ccccc3nc12,53.6%,
COc1cc(Br)c(Nc2nc(-c3c(C)nc4ncccn34)cs2)c(Br)c1,-6.53%,
C[C@@]1(C(=O)N[C@@H](CCC(=O)O)C(=O)O)CCCN1C(=O)CN (H-Gly-[αMeP]-Glu-OH),-8.16%,
O=C(Nc1ccccc1)N1CCC(Cc2cnc3ccccc3c2)CC1,27.7%,

Compound,inhibition [1],inhibition [2]
Cc1c(C(=O)NN2CCOCC2)nn(-c2ccc(Cl)cc2Cl)c1-c1ccc(I)cc1,0.27%,
O=C(c1ccc(F)cc1)N1CCC[C@H](c2nc(-c3ccc(F)cc3)no2)C1,10.8%,
O=C1c2ccccc2C(=O)C1c1ccc(Cl)cc1,18.6%,
O=C(O)c1cc(-c2ccc(F)cc2F)ccc1O,60.9%,
C[C@@H](O)[C@H]1C(=O)N2C(C(=O)O)=C(S[C@@H]3CN[C@H](C(=O)Nc4cccc(C(=O)O)c4)C3)[C@H](C)[C@H]12,29.2%,
COc1cc(C(=O)O)ccc1NC(=O)[C@@H]1N[C@@H](CC(C)(C)C)[C@](C#N)(c2ccc(Cl)cc2F)[C@H]1c1cccc(Cl)c1F,11.2%,
CCOC(=O)C1=CCCC[C@H]1S(=O)(=O)Nc1ccc(F)cc1Cl,-6.94%,
COc1ccncc1C(=O)NC(=O)Nc1ccc(-c2ccccc2)c(C(F)(F)F)c1,9.55%,
CC1=C(C(=O)Nc2cc3cn[nH]c3cc2F)C(c2ccc(C(F)(F)F)cc2)CC(=O)N1 (configuration not stated),24.4%,
Cc1nnsc1C(=O)Nc1ccc(-n2nc(C(F)(F)F)cc2C(F)(F)F)cc1,8.76%,
O=C(O)CCCCCCCCC(=O)O,0.61%,
O=C(O)COc1cccc(-c2ocnc2-c2nc(-c3ccccc3)c(-c3ccccc3)o2)c1,-1.23%,
"BISMUTH SUBCITRATE POTASSIUM, CHEMBL1201186",,16.3%
CN1CCN2c3c(cccc31)[C@@H]1CN(CCCC(=O)c3ccc(F)cc3)CC[C@@H]12,-3.09%,
COc1ccc(-c2coc3cc(O)cc(O)c3c2=O)cc1,100%,
COc1cc2nc(C3CC3)nc(N3CCN(c4ccccc4OC)CC3)c2cc1OC,89.3%,
Nc1ncnc2nc(-c3ccc(N4CCOCC4)nc3)cc(-c3cccc(Br)c3)c12,19.8%,
Cc1ccc([N+](=O)[O-])cc1S(=O)(=O)N(C)C,6.18%,
COc1ccccc1C(=O)Nc1cc2c(cc1N1CCCC1)n(C)c(=O)n2C,46.1%,
N#Cc1cnc2cnc(NCc3cccnc3)cc2c1Nc1ccc(F)c(Cl)c1,-0.05%,
CCc1cc2c(c(CC)n1)CCC(=O)N2Cc1ccc(-c2ccccc2-c2nnn[nH]2)cc1,0.45%,
COc1cc(C[C@H]2c3cc(OC)c(OC)cc3CCN2C)c(Oc2cc3c(cc2OC)-c2c(OC)c(OC)cc4c2[C@H](C3)N(C)CC4)cc1OC,33.6%,
CC1(N)CCN(c2cnc(-c3cccc(Cl)c3Cl)c(N)n2)CC1,21.6%,
N#C/C(=C\c1ccc(O)c(O)c1)C(=O)NCc1ccccc1,53%,
COc1cc(C(C)=O)ccc1O,8.46%,

Compound,inhibition [1],inhibition [2]
CCCC(=O)C1CCN(c2ncnc3c2CN(C(=O)c2ccc(-c4ccccc4)cc2)CC3)CC1,2.41%,
CCCCCN1CCC(C(N)=O)CC1,3.67%,
N=C(N)NCc1cccc(I)c1,13.7%,
Cn1cc(C(=O)OCC2CCN(CCNS(C)(=O)=O)CC2)c2ccccc21,-8.82%,
CC(=O)Nc1ccc(C(=O)Nc2ccccc2N)cc1,-0.35%,
NC(=O)Nc1sc(-c2ccc(F)cc2)cc1C(N)=O,81.4%,
CC(=O)/N=c1/[nH]c(C)c(-c2ccc(Cl)c(S(=O)(=O)NCCO)c2)s1,23.4%,
COC(=O)c1ccccc1COc1ccccc1[N+](=O)[O-],35.8%,
CC1CCC(NC(=O)N(CCCl)N=O)CC1 (configuration not stated),48.2%,
Cc1cc(N)c2ccccc2[n+]1CCCCCCCCCC[n+]1c(C)cc(N)c2ccccc21,-8%,
Cn1nc(-c2ccc(C(F)(F)F)cc2)nc2c(=O)n(C)c(=O)nc1-2,12.3%,
O=C(O)C1=CC(O)C(O)[C@H](O)C1 (some centres not stated),11.8%,
C=C1NC[C@H](O)[C@@H](C(=O)O)N1,-0.94%,
COc1cc(/C=C/C(=O)CC(=O)/C=C/c2ccc(O)c(OC)c2)ccc1O,38.8%,
Nc1[nH]cnc2ncnc1-2,-1.89%,
O=C(c1ccc(/C=C/c2n[nH]c3ccccc23)cc1)N1CCNCC1,94.8%,
Cc1coc2c1C(=O)C(=O)c1c-2ccc2c(C)cccc12,93.9%,
O=C(/C=C/c1ccc(O)cc1)c1ccc(O)cc1O,98.6%,
O=C(c1c(O)nc2cc(Cl)ccc2c1O)C1CC1,-2.41%,
Cc1ccc2c(=O)c3ccccc3n(CCCN)c2c1C,6.54%,
COc1ccc(-c2coc3cc(O)ccc3c2=O)cc1,99.6%,
CC[N+](CC)(CC)CCOc1ccc(/C=C/c2ccccc2)cc1,-4.16%,
